Test results as given in paper PMC7819943, “Rice protein-binding microarrays: a tool to detect cis-acting elements near promoter regions in rice”.
Whole data set: some 35,000 sequences, median “fluorescence intensity (a.u.)” near 10,000, cut for the highest 2% near 52,000. The sample holds the highest values, similar sequences and a random draw of the others, so the mix is not that of the screen.

Target: T1, OsWOX13 (Oryza sativa, UniProt Q5QMM3 1-267)
T1 sequence: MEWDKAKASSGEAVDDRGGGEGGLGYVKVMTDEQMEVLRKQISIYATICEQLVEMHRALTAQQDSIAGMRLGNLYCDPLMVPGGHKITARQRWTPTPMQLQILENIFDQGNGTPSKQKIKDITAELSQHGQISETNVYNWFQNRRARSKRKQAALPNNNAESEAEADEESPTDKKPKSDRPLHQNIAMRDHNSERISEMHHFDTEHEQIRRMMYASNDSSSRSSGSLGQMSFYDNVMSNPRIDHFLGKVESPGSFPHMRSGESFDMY
Assay: protein-binding microarray (RPBM); PBS, 2% BSA, 51.3 ng/ul salmon testes DNA, 50 uM zinc acetate, 200 nM TF, 25 C, 1 h; high values mean tight binding
Conditions: protein: recombinant; tags: N-terminal polyhistidine and DsRed monomer fusion (pET32a); label: CyDye5-dUTP incorporated in the synthesized complementary strand; 3' TTTTT single-stranded linker to array surface; dsDNA, one strand shown
Method in brief: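 An Axon 4000B scanner gave the binding signal as per-feature fluorescence intensity in arbitrary units. This followed washing of a custom Agilent array that had been incubated for 1 h at 25 °C with 200 nM protein in PBS, 2% BSA, salmon testes DNA and 50 µM zinc acetate. The proteins were transcription factors fused at the N-terminus to polyhistidine and DsRed, expressed in E. coli BL21-CodonPlus and purified on Ni–NTA.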

Sequence | binding signal
TAGTTATATTTGATTATCTTGCGAACCTATATATAATATGCGGAGTCACCTAGTGCAG | 5250 fluorescence intensity (a.u.)
TACTACTAATTATATGCCGATTGAGAGTGTTGTAGCGTCACGGAGTCACCTAGTGCAG | 17700 fluorescence intensity (a.u.)
ACTGCTGCCGATTGACTGCTACGAGTAGCTCGCACCTGGCCGGAGTCACCTAGTGCAG | 7450 fluorescence intensity (a.u.)
ATATGATATTTGTCCATCTTAATTGCTTATAAGCTGTATACGGAGTCACCTAGTGCAG | 5090 fluorescence intensity (a.u.)
TATTCAATCATCCAAGGTTTGCATATCATTGACCGGCGTGCGGAGTCACCTAGTGCAG | 14400 fluorescence intensity (a.u.)
GTCAAGTAACTGAACATTTTAATTGCTGCCGATTATTACCCGGAGTCACCTAGTGCAG | 13400 fluorescence intensity (a.u.)
TGGATCCTGATTGGATCCTGATTGGCGTTGCGGCCGTGTCCGGAGTCACCTAGTGCAG | 65000 fluorescence intensity (a.u.)
TTTCATGTAAATTAACACGAGCCTGAATCCTCCGTTGAAGCGGAGTCACCTAGTGCAG | 3750 fluorescence intensity (a.u.)
TCTAATGATAAATCATTTATCACTAATTGTAAGAGTGGTACGGAGTCACCTAGTGCAG | 53400 fluorescence intensity (a.u.)
ATTAAATCAATAATTAAATATATTTTCATAATAAATTTGTCGGAGTCACCTAGTGCAG | 23400 fluorescence intensity (a.u.)
GTAATTGCGGCCCATTAACCTAAATGGGCCGATCGAGTGGCGGAGTCACCTAGTGCAG | 4580 fluorescence intensity (a.u.)
CGACTGGATTGAAGCATTTTCTGCCTAGCTGTCTGTCTCTCGGAGTCACCTAGTGCAG | 10100 fluorescence intensity (a.u.)
TTGTGATTGATTTCACACCCAAACAACAAGTAGTCAGCTACGGAGTCACCTAGTGCAG | 61300 fluorescence intensity (a.u.)
GTGGATATCAATCTGTATATACTAGATCCCCACCCACCATCGGAGTCACCTAGTGCAG | 6630 fluorescence intensity (a.u.)
ACCGTAACCTGATTGATAATTTACTGATTTACTCATTGTTCGGAGTCACCTAGTGCAG | 64700 fluorescence intensity (a.u.)
TAAATTGGCTATTACATTAGTTATAAATGATTTGGAGCTACGGAGTCACCTAGTGCAG | 34400 fluorescence intensity (a.u.)
GTGCATTATCGATCATAATTAGCAGGTGAGAGATATTTAACGGAGTCACCTAGTGCAG | 4060 fluorescence intensity (a.u.)
ACAAAACCAACTAATTAGGCAGGCAGCCATTTACCTCCATCGGAGTCACCTAGTGCAG | 5480 fluorescence intensity (a.u.)
CCAAATTACAACAAATATAATTTTACTTAATCCAAAGTAACGGAGTCACCTAGTGCAG | 8310 fluorescence intensity (a.u.)
TATGATTTGTCTACGTTACAAACATAAACCTTTTCTTCTCCGGAGTCACCTAGTGCAG | 11400 fluorescence intensity (a.u.)
CCCTATCAATTACCTTCACTATCATATTAATCATTGTAGGCGGAGTCACCTAGTGCAG | 24100 fluorescence intensity (a.u.)
GTGATTGGGCTATTTGTAATGTTCAGATGGTGAACTGTGCCGGAGTCACCTAGTGCAG | 27600 fluorescence intensity (a.u.)
TGCAATAAATTATAGATGACTGAACATTTACACTCTACAGCGGAGTCACCTAGTGCAG | 15300 fluorescence intensity (a.u.)
AAATTTTGAAATTGTTAATATGATATAAATGAGATATAGCCGGAGTCACCTAGTGCAG | 3970 fluorescence intensity (a.u.)
CATCCATCCAACTTAATTTGACAGCAACTCACTGCAGCTTCGGAGTCACCTAGTGCAG | 12000 fluorescence intensity (a.u.)
GTGATTAATTAATTATTAATTAATCGCTAATCAGGATAATCGGAGTCACCTAGTGCAG | 65500 fluorescence intensity (a.u.)
CTTGATTAATCCGTACGTCTATCAACTCAGCCCGAAACGCCGGAGTCACCTAGTGCAG | 46200 fluorescence intensity (a.u.)

Sequence | binding signal
TTTATTTAATTGATTCGATGAACTTTGTGCCATTAAAATTCGGAGTCACCTAGTGCAG | 35000 fluorescence intensity (a.u.)
GAGTACAGATGAAATTTGTAGAAATTGGAATGGTCATGTACGGAGTCACCTAGTGCAG | 3810 fluorescence intensity (a.u.)
CATGATTGAAACATTACTTGATGGCTTCTGGTCCTACCCACGGAGTCACCTAGTGCAG | 53900 fluorescence intensity (a.u.)
ATTTGATCCAAATTATATGGTTATTAATCAAATCCCATAGCGGAGTCACCTAGTGCAG | 10200 fluorescence intensity (a.u.)
CATGATTAATTAAATATTAACGATCATAAATTTGAAAATTCGGAGTCACCTAGTGCAG | 29300 fluorescence intensity (a.u.)
GACTGGGAGGATGAGGGGTGGGTGGGTGTGGCTGCTTCTGCGGAGTCACCTAGTGCAG | 4110 fluorescence intensity (a.u.)
TATTGATTTGATAAAACTAATTTAGCATTATAAATATTATCGGAGTCACCTAGTGCAG | 21300 fluorescence intensity (a.u.)
CATATTAATTGTTAAAGTTGTCATCATCCAAATTGTTATACGGAGTCACCTAGTGCAG | 11100 fluorescence intensity (a.u.)
AGATTAATTAGGCTTAATAGATTCGTCTACGTTTAATACTCGGAGTCACCTAGTGCAG | 20900 fluorescence intensity (a.u.)
GATTTAAATTAGATGGAAGGTTGAGAATTAAGCTGATCCTCGGAGTCACCTAGTGCAG | 13600 fluorescence intensity (a.u.)
CAAACAGTCAATTAGGCCTAAACAAGTTGCTACGAGCTAGCGGAGTCACCTAGTGCAG | 33200 fluorescence intensity (a.u.)
GCAAATTGAATTAATTCGTGTGATATTTGTTCTGCACCGGCGGAGTCACCTAGTGCAG | 59500 fluorescence intensity (a.u.)
CAGTTTTGGTTAATTAAGTAAATAATTGTCCTCAGAAAGTCGGAGTCACCTAGTGCAG | 15100 fluorescence intensity (a.u.)
CAGGACTAATTGGGGTTGCAAACTGGGACTACAAACTACTCGGAGTCACCTAGTGCAG | 28300 fluorescence intensity (a.u.)
CGAGCTTTAATCAATTAATCTGGAGTTTAGTGAATATATTCGGAGTCACCTAGTGCAG | 9200 fluorescence intensity (a.u.)
GTAATTGGGCTTTCTTTGGGTAGTTATCGCTGGGCTTAATCGGAGTCACCTAGTGCAG | 6360 fluorescence intensity (a.u.)
AATTATTTAAATCAATGTAACTCAAAAGTTAATAAACGTGCGGAGTCACCTAGTGCAG | 13100 fluorescence intensity (a.u.)
AGCGCAACTAATTAAACTAGGCTTATCAGGCGACAGCGGCCGGAGTCACCTAGTGCAG | 4920 fluorescence intensity (a.u.)
GGTTTAAATTTTAAAAGTTTGATCAAATATTATCCTAAACCGGAGTCACCTAGTGCAG | 4900 fluorescence intensity (a.u.)
TTTGGGATTATTATAATCTAGATTATTGAGTCATATTACTCGGAGTCACCTAGTGCAG | 10300 fluorescence intensity (a.u.)
AAACCTAATTAATCATGCGCAAATGGCTTTCTTGTTTTGCCGGAGTCACCTAGTGCAG | 22900 fluorescence intensity (a.u.)
GCTGGTTTGATTAGATCTTCATCCCACGTGGCATTGACGTCGGAGTCACCTAGTGCAG | 17200 fluorescence intensity (a.u.)
ACTGATTGACGTTTCTCATAACTAAAATATAGGTATTGTGCGGAGTCACCTAGTGCAG | 60900 fluorescence intensity (a.u.)
ATAAATGATTGGAGGATTTGTTGTGACTTTTCCACAATGTCGGAGTCACCTAGTGCAG | 58200 fluorescence intensity (a.u.)
GCAGATTAGTTGTGGCAAACATTCTCTTGTGTGCAGCACTCGGAGTCACCTAGTGCAG | 3650 fluorescence intensity (a.u.)
CATGAGTAAATCAATCAGGGATGGCAACATTCAGGTTTAGCGGAGTCACCTAGTGCAG | 12200 fluorescence intensity (a.u.)
ATATTGATTAGGCTCTCGGCTCTCTATTTAACCAACTGAACGGAGTCACCTAGTGCAG | 34300 fluorescence intensity (a.u.)
